# Records with an inconclusive call do not appear. The source made the active and inactive calls. How the source made its calls, unless noted: active means hit-call score of the fitted dose curve at least 0.9, where 1 is the maximum; inactive means score below 0.9.
# How the values were obtained:
# [1] = target: Paired box protein Pax-6 (Homo sapiens) (UniProt P26367); assay: ATG_Pax6_CIS: Attagene CIS-FACTORIAL HepG2 Assay for human Paired Box 6 (PAX6) (AID 2282956); details: HepG2 CIS-FACTORIAL PAX6 reporter transcription, RNA readout; actives raise or lower the signal
# Paired box protein Pax-6 (Homo sapiens), sequence (P26367 whole entry, looked up): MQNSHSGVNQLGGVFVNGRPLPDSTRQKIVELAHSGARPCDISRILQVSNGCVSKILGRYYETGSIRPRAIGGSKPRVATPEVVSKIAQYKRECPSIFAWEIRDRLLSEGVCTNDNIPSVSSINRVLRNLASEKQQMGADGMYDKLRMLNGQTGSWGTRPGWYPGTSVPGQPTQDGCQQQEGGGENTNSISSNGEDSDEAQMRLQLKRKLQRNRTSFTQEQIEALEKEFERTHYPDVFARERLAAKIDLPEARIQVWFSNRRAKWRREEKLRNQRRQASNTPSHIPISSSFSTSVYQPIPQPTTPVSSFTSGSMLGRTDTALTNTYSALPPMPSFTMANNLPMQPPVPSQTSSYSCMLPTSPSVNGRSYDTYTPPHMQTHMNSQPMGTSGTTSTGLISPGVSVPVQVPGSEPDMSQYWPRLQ
# How it was run: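 Fluorescent RT-PCR products separated by capillary electrophoresis report PAX6-linked promoter mRNA in HepG2 cells 24 h post-dose. Curves fitted bidirectionally, DMSO as negative control.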
# [2] = ATG_PXRE_CIS: Attagene CIS-FACTORIAL HepG2 Assay for human Pregnane X Receptor Element (PXRE) (AID 2282957); details: HepG2 Attagene CIS-FACTORIAL PXRE reporter, mRNA; actives raise or lower the signal
# How it was run: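 After a 24 h chemical incubation, total RNA from transfected HepG2 cells was reverse-transcribed and reporter cDNA amplified, FAM-labeled, HpaI-digested and sized by capillary electrophoresis. DMSO served as baseline for bidirectional curve fitting.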
# [3] = ATG_PPRE_CIS: Attagene CIS-FACTORIAL HepG2 Assay for human Peroxisome Proliferator-activated Response Element (PPRE) (AID 2282958); details: HepG2 PPRE cis-element reporter, Attagene transcription factor profiling; actives raise or lower the signal
# How it was run: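 PPRE activity in HepG2: transient cis-reporter transfection, 24 h compound incubation, reporter mRNA by RT-PCR and CE fluorescence; gain/loss fitted against DMSO.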
# [4] = ATG_RORE_CIS: Attagene CIS-FACTORIAL HepG2 Assay for human RAR-related Orphan Receptor Element (RORE) (AID 2282959); details: HepG2 Attagene cis-factorial RORE reporter, mRNA; actives raise or lower the signal
# How it was run: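 A 24-hour exposure of transfected HepG2 hepatoma cells precedes RNA isolation and reporter RT-PCR. Labeled products are digested with HpaI and resolved by capillary electrophoresis, with gain or loss of signal scored relative to DMSO.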
# [5] = ATG_Sox_CIS: Attagene CIS-FACTORIAL HepG2 Assay for human SRY-box transcription factor (SOX) (AID 2282960); details: HepG2 Attagene cis-factorial SOX reporter, mRNA; actives raise or lower the signal
# How it was run: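 HepG2, cis reporter units, 24 h exposure. Reporter mRNA: RT-PCR → FAM labelling → HpaI → CE fluorescence. Bidirectional fit vs DMSO.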
# [6] = target: Transcription factor Sp1 (Homo sapiens) (UniProt P08047); assay: ATG_Sp1_CIS: Attagene CIS-FACTORIAL HepG2 Assay for human Specificity Protein 1 (Sp1) (AID 2282961); details: HepG2 Sp1 cis-reporter transcription, actives raise or lower the signal
# Transcription factor Sp1 (Homo sapiens), sequence (P08047 whole entry, looked up, the tested form may be a part): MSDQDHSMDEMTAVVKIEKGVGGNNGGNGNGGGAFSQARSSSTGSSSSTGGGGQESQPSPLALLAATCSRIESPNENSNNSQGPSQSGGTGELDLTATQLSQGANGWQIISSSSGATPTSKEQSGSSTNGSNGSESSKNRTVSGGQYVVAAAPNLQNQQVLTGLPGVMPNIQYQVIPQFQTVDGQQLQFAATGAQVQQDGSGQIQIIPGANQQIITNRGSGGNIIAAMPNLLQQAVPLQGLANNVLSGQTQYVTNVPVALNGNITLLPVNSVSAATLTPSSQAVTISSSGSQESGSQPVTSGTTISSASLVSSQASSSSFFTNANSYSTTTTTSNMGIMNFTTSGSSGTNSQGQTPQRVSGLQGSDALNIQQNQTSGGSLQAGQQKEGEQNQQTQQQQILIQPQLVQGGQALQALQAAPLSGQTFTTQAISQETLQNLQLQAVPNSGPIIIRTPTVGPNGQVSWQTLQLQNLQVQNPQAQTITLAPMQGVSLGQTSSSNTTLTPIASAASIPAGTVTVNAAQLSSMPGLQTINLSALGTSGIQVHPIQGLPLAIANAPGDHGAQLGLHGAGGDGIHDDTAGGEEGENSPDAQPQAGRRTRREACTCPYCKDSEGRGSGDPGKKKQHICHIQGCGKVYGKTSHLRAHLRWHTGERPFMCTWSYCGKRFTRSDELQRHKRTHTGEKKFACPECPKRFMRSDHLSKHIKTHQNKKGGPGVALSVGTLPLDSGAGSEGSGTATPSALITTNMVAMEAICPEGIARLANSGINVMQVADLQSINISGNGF
# How it was run: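 Liver-derived HepG2 cells, cis-element reporter library, 24 h treatment; RNA isolated, cDNA amplified with reporter-specific primers, FAM-labeled fragments sized on capillary analyzer. DMSO baseline, bidirectional curve fit.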
# [7] = ATG_SREBP_CIS: Attagene CIS-FACTORIAL HepG2 Assay for human Sterol Regulatory Element Binding (SREBP) (AID 2282962); details: HepG2 Attagene cis-factorial SREBP reporter, mRNA; actives raise or lower the signal
# How it was run: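 Endogenous factor activity is measured in HepG2 through multiplexed reporter units under cis-element control. Following a 24 h incubation, reporter transcripts are reverse-transcribed, PCR-amplified and sized by capillary electrophoresis; activity is fitted in both directions relative to DMSO.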
# [8] = target: Signal transducer and activator of transcription 3 (Homo sapiens) (UniProt P40763); assay: ATG_STAT3_CIS: Attagene CIS-FACTORIAL HepG2 Assay for human Signal Transducer and Activator of Transcription 3 (STAT3) (AID 2282963); details: HepG2, Attagene cis-factorial STAT3 reporter transcription; actives raise or lower the signal
# Signal transducer and activator of transcription 3 (Homo sapiens), sequence (P40763 whole entry, looked up, the tested form may be a part): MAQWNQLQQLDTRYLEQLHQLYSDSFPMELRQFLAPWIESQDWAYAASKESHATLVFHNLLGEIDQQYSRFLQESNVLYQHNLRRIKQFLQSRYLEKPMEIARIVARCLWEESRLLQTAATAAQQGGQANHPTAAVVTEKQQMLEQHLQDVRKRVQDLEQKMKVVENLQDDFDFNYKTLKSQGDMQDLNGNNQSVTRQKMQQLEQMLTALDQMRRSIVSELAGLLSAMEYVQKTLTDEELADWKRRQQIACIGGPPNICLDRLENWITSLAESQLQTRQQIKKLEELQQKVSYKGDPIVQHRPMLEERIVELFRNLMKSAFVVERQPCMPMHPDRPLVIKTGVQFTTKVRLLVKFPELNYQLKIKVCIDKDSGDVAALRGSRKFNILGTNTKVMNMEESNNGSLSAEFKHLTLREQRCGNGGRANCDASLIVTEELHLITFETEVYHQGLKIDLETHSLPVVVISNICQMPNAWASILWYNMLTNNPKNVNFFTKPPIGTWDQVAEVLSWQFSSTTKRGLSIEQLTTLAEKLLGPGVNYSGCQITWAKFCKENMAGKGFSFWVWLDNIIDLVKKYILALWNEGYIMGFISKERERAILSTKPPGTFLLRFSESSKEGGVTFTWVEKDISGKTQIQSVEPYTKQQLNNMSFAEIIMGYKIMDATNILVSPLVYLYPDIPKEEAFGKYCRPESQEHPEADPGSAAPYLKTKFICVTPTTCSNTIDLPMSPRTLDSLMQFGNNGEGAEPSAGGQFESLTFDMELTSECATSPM
# How it was run: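 Fluorescence intensity of 6-FAM-labelled reporter fragments, separated by capillary electrophoresis after RT-PCR, gave the signal. Cells were HepG2 transfected with cis-element reporter units and treated 24 h; fitting was bidirectional relative to DMSO.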
# [9] = ATG_TA_CIS: Attagene CIS-FACTORIAL HepG2 Assay for human TA Basal Promoter (AID 2282964); details: HepG2 Attagene CIS-factorial TA basal promoter reporter; actives raise or lower the signal
# How it was run: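 Transfected HepG2, 24 h compound exposure; RNA → RT-PCR → FAM primer extension → HpaI cut → CE fluorescence. Gain/loss-of-signal fitted against DMSO negative control. Background-control readout.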
# [10] = ATG_TCF_b_cat_CIS: Attagene CIS-FACTORIAL HepG2 Assay for human T-Cell-Factor with beta-catenin (TCF/b-cat) (AID 2282965); details: HepG2 TCF/beta-catenin cis-reporter transcription, actives raise or lower the signal
# How it was run: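 HepG2, transient MRTU transfection, cis-element-driven reporters (endogenous TFs). 24 h compound exposure. Readout: reporter mRNA by RT-PCR + 6-FAM primer extension, HpaI digest, capillary electrophoresis. Gain/loss fit vs DMSO baseline.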
# [11] = ATG_TAL_CIS: Attagene CIS-FACTORIAL HepG2 Assay for human TAL Basal Promoter (AID 2282966); details: HepG2 Attagene cis-factorial TAL promoter reporter; actives raise or lower the signal;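 further: background control endpoint measuring basal TAL promoter reporter mRNA not a specific factor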
# How it was run: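 Basal-promoter background-control endpoint from a multiplexed HepG2 reporter panel. Cells were exposed 24 h, then reporter mRNA was read by RT-PCR/CE fluorescence and fitted in both directions relative to DMSO.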
# [12] = ATG_TGFb_CIS: Attagene CIS-FACTORIAL HepG2 Assay for human Transforming Growth Factor (TGF) (AID 2282967); details: HepG2 Attagene CIS TGFb reporter, mRNA transcription; actives raise or lower the signal
# How it was run: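 Readout: fluorescently labeled reporter cDNA fragments resolved by capillary electrophoresis after RT-PCR. Transfected HepG2 cells dosed for 24 h; endogenous TF activity at TGFB1-linked cis element; gain or loss fitted relative to DMSO.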
# [13] = ATG_VDRE_CIS: Attagene CIS-FACTORIAL HepG2 Assay for human Vitamin D Receptor Element (VDRE) (AID 2282968); details: HepG2 VDRE cis-reporter transcription, actives raise or lower the signal
# How it was run: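 Compounds were applied for 24 h to HepG2 cells transfected with promoter-regulated reporter units. Total RNA was reverse-transcribed, and reporter amplicons were fluorescently labelled and sized by capillary electrophoresis.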
# [14] = target: Estrogen receptor (Homo sapiens) (UniProt P03372); assay: ATG_ERa_TRANS: Attagene TRANS-FACTORIAL HepG2 Assay for human Estrogen Receptor alpha (ERa) (AID 2282970; active means hit-call score of the fitted dose curve at least 0.9, where 1 is the maximum); details: HepG2 Attagene TRANS ERa GAL4 reporter, mRNA
# Estrogen receptor (Homo sapiens), sequence (P03372 whole entry, looked up, the tested form may be a part): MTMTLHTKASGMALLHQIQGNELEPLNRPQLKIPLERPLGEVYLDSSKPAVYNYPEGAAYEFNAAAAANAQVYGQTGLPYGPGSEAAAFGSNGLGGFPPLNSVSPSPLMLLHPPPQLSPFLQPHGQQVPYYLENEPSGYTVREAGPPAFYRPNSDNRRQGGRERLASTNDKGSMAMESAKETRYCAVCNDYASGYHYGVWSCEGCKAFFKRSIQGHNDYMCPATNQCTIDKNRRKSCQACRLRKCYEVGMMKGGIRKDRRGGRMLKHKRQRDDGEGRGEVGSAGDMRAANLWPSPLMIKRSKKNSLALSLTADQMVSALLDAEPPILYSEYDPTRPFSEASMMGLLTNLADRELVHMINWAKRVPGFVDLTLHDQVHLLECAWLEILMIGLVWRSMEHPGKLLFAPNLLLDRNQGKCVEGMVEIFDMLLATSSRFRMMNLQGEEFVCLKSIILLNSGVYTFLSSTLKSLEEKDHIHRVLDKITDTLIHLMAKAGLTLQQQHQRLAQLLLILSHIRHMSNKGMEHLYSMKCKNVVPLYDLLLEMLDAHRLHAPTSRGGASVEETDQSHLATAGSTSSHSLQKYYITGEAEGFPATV
# How it was run: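 Gal4-fusion ERa transactivation, measured as reporter transcript level in transiently transfected HepG2 cells. Exposure 24 h; RT-PCR plus capillary electrophoresis with fluorescence detection.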
# [15] = target: X-box-binding protein 1 (Homo sapiens) (UniProt P17861); assay: ATG_Xbp1_CIS: Attagene CIS-FACTORIAL HepG2 Assay for human X-box Binding Protein 1 (XBP1) (AID 2282972); details: HepG2 XBP1 cis-element reporter, Attagene multiplex; actives raise or lower the signal
# X-box-binding protein 1 (Homo sapiens), sequence (P17861 whole entry, looked up): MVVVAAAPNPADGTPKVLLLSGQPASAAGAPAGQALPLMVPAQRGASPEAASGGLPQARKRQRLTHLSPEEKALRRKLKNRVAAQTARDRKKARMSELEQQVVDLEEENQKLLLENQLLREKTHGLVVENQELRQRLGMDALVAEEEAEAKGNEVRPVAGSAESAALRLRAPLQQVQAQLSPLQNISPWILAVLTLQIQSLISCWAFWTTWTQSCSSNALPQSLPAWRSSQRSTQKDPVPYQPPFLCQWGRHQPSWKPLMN
# How it was run: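 Multiplexed cis-reporter readout in transfected HepG2 liver cells. Exposure lasted 24 hours. Activity in either direction was fitted against DMSO as negative control and baseline.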
# [16] = ATG_M_19_TRANS: Attagene TRANS-FACTORIAL HepG2 Assay for M19 Transcription Factor (Internal Marker) (AID 2282974; active means hit-call score of the fitted dose curve at least 0.9, where 1 is the maximum); details: HepG2 Attagene TRANS-FACTORIAL M19 internal marker reporter
# How it was run: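 Transfected HepG2 (GAL4-UAS MRTUs), 24 h compound, TriZol RNA, DNase-treated RT, reporter PCR, FAM label, HpaI digest, CE fluorescence; gain vs DMSO.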
# [17] = ATG_GAL4_TRANS: Attagene TRANS-FACTORIAL HepG2 Assay for GAL4 (Internal Marker) (AID 2282976; active means hit-call score of the fitted dose curve at least 0.9, where 1 is the maximum); details: HepG2 Attagene TRANS GAL4 internal marker reporter
# How it was run: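 Background-control readout: GAL4-UAS reporter transcript in transiently transfected HepG2 cells after 24 h compound exposure. Measured by RT-PCR, 6-FAM primer extension, HpaI digest and capillary electrophoresis; gain-of-signal fit versus DMSO.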
# [18] = target: Nuclear receptor subfamily 1 group I member 3 (Homo sapiens) (UniProt Q14994); assay: ATG_CAR_TRANS: Attagene TRANS-FACTORIAL HepG2 Assay for human Constitutive Androstane Receptor (CAR) (AID 2282969; active means hit-call score of the fitted dose curve at least 0.9, where 1 is the maximum;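 further: activators raise reporter mRNA above DMSO so AC50 marks induction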); details: HepG2 Attagene TRANS-FACTORIAL CAR reporter
# Nuclear receptor subfamily 1 group I member 3 (Homo sapiens), sequence (Q14994 whole entry, looked up, the tested form may be a part): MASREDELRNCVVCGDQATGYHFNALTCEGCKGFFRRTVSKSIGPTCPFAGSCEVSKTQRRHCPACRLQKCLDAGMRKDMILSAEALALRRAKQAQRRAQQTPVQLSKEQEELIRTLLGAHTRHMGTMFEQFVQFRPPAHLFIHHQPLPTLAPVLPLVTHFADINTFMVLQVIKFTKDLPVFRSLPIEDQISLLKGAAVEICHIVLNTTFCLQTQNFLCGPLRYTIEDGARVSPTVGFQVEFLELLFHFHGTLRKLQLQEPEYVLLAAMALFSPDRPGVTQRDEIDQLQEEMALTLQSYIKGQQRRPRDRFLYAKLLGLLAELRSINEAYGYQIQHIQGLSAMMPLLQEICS
# How it was run: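 Transiently transfected HepG2, multiplex TRANS reporters (CAR-Gal4 chimera driving GAL4-UAS reporter). 24 h dosing. Readout: reporter transcript by RT-PCR + capillary electrophoresis, fluorescence intensity; positive direction vs DMSO.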
# [19] = target: Estrogen-related receptor gamma (Homo sapiens) (UniProt P62508); assay: ATG_ERRg_TRANS: Attagene TRANS-FACTORIAL HepG2 Assay for human Estrogen-Related Receptor gamma (ERRg) (AID 2282977; active means hit-call score of the fitted dose curve at least 0.9, where 1 is the maximum;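 further: hits increase reporter signal over DMSO so potencies reflect activators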); details: HepG2 Attagene TRANS reporter, ERRg transactivation
# Estrogen-related receptor gamma (Homo sapiens), sequence (P62508 whole entry, looked up, the tested form may be a part): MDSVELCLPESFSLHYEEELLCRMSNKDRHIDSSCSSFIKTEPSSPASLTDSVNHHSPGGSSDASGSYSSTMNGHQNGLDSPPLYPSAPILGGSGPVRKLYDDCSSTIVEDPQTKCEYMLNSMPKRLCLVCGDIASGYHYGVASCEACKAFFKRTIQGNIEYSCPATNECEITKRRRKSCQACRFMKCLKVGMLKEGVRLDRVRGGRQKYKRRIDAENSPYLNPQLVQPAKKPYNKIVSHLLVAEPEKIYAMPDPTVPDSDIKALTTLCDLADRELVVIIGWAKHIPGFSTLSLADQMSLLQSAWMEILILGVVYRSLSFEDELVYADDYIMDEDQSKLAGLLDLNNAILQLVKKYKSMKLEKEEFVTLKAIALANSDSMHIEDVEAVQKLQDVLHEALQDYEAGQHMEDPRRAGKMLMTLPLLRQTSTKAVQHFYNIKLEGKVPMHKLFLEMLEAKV
# How it was run: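 Induction of reporter transcripts through a chimeric NR-Gal4 protein is quantified in transfected human HepG2 liver cells after 24 h chemical exposure, using RT-PCR with capillary electrophoresis detection and DMSO as baseline.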
smiles,measurement,setting,value
NC(=O)c1ccccc1O,outcome,[1],inactive
same,outcome,[2],inactive
same,outcome,[3],inactive
same,outcome,[4],inactive
same,outcome,[5],inactive
same,outcome,[6],inactive
same,outcome,[7],inactive
same,outcome,[8],inactive
same,outcome,[9],inactive
same,outcome,[10],inactive
same,outcome,[11],inactive
same,outcome,[12],inactive
same,outcome,[13],inactive
same,outcome,[14],inactive
same,outcome,[15],inactive
same,outcome,[16],inactive
same,outcome,[17],inactive
N#CCc1ccc(Cl)cc1Cl,outcome,[1],inactive
same,AC50,[2],61.8 µM (active)
same,outcome,[3],inactive
same,outcome,[4],inactive
same,outcome,[5],inactive
same,outcome,[6],inactive
same,outcome,[7],inactive
same,outcome,[8],inactive
same,outcome,[9],inactive
same,outcome,[10],inactive
same,outcome,[11],inactive
same,outcome,[12],inactive
same,outcome,[13],inactive
same,outcome,[18],inactive
same,outcome,[14],inactive
same,outcome,[15],inactive
same,outcome,[16],inactive
CC(C)C1=CC2=CC[C@@H]3[C@](C)(CCC[C@@]3(C)C(=O)O)[C@H]2CC1,AC50,[1],71.2 µM (active)
same,AC50,[2],1.33 µM (active)
same,outcome,[3],inactive
same,AC50,[4],43.1 µM (active)
same,AC50,[5],169 µM (active)
same,outcome,[6],inactive
same,AC50,[7],25.9 µM (active)
same,outcome,[8],inactive
same,AC50,[9],89.6 µM (active)
same,outcome,[10],inactive
same,AC50,[11],52.1 µM (active)
same,AC50,[12],0.551 µM (active)
same,AC50,[13],4.54 µM (active)
same,outcome,[18],inactive
same,AC50,[14],31.9 µM (active)
same,outcome,[15],inactive
CCC(=O)Oc1ccc(/C(CC)=C(\CC)c2ccc(OC(=O)CC)cc2)cc1,AC50,[1],37.8 µM (active)
same,AC50,[2],2.95 µM (active)
same,outcome,[3],inactive
same,outcome,[4],inactive
same,AC50,[5],37.8 µM (active)
same,AC50,[6],23.4 µM (active)
same,outcome,[7],inactive
same,outcome,[8],inactive
same,AC50,[9],38.2 µM (active)
same,AC50,[10],26.4 µM (active)
same,outcome,[11],inactive
same,outcome,[12],inactive
same,AC50,[13],4.32 µM (active)
same,AC50,[14],0.54 µM (active)
same,AC50,[15],27.5 µM (active)
C[Si](C)(C)O[Si](O)(O)O,outcome,[1],inactive
same,AC50,[2],26.9 µM (active)
same,outcome,[3],inactive
same,outcome,[4],inactive
same,outcome,[5],inactive
same,outcome,[6],inactive
same,outcome,[7],inactive
same,outcome,[8],inactive
same,outcome,[9],inactive
same,outcome,[10],inactive
same,outcome,[11],inactive
same,outcome,[12],inactive
same,outcome,[13],inactive
same,outcome,[14],inactive
same,outcome,[15],inactive
C=CC=CC=CCCCCC,outcome,[1],inactive
same,AC50,[2],6.94 µM (active)
same,outcome,[3],inactive
same,outcome,[4],inactive
same,outcome,[5],inactive
same,outcome,[6],inactive
same,outcome,[7],inactive
same,outcome,[8],inactive
same,outcome,[9],inactive
same,outcome,[10],inactive
same,outcome,[11],inactive
same,outcome,[12],inactive
same,outcome,[13],inactive
same,outcome,[14],inactive
same,outcome,[15],inactive
CCCCCCOc1cc(C)c(O)c(C)c1C,outcome,[1],inactive
same,AC50,[2],3.01 µM (active)
same,outcome,[3],inactive
same,outcome,[4],inactive
same,outcome,[5],inactive
same,outcome,[6],inactive
same,outcome,[7],inactive
same,outcome,[8],inactive
same,outcome,[9],inactive
same,outcome,[10],inactive
same,outcome,[11],inactive
same,outcome,[12],inactive
same,AC50,[13],9.58 µM (active)
same,outcome,[18],inactive
same,outcome,[14],inactive
same,outcome,[15],inactive
same,outcome,[19],inactive
CCOC(=O)c1ccc(N(C)C)cc1,outcome,[1],inactive
same,AC50,[2],28.1 µM (active)
same,outcome,[3],inactive
same,outcome,[4],inactive
same,outcome,[5],inactive
same,outcome,[6],inactive
same,outcome,[7],inactive
same,outcome,[8],inactive
same,outcome,[9],inactive
same,outcome,[10],inactive
same,outcome,[11],inactive
same,outcome,[12],inactive
same,AC50,[13],65.8 µM (active)
same,outcome,[18],inactive
same,outcome,[14],inactive
same,outcome,[15],inactive

# Reference: PubChem BioAssay (EPA / NIEHS)
